In the library only some 3.8% were active in any assay of this set; here they are far more common.
GCN5L2 inh: blocks human GCN5L2 histone acetyltransferase | Potency, µM (series often up to 58.9 µM), for the others: at the highest dose activity change, negative = inhibition, most hits filed as inhibitors | GCN5L2 HAT assay, ThioGlo1 CoA-SH fluorescence | hit rate 0.21% among 390,000 | Q92830
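qHTS, 1536-well. 20nM enzyme, pH 7.5 HEPES/EDTA/Tween-20 buffer; 15 min compound preinc., RT. Start: 75uM H3(1-25), 70uM AcCoA, 50uM ThioGlo1. Read Ex340/Em540 at t=0 (autofluorescence flag) and t=20 min.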
Sfp inh: blocks B. subtilis Sfp PPTase activity | Q9F4F7 | Biochemical Sfp PPTase activity, qHTS | Potency, µM, inactives show largest response in the series, negative = inhibition, most hits filed as inhibitors | hit rate 3.5% among 310,000;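 note: the enzyme is Sfp with the accession as filed and its product quenches rhodamine fluorescence; 0% = enzyme reaction without inhibitor and -100% = no enzyme wells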
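After 15 min at room temperature with compound, 15 nM Sfp received 5 uM rhodamine-CoA plus 12.5 uM BHQ-2-ybbR (50 mM Hepes pH 7.6, 10 mM MgCl2). Rate came from the fluorescence difference over 30 min, ex 525/em 598 nm.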
VDR inhibitor: vitamin D3 receptor (human) inhibition; AID 504847; P11473; Potency, µM, for inactives: max response, negative = inhibition, most hits filed as inhibitors; hit rate 0.93% among 400,000; VDR-SRC2-3 peptide fluorescence polarization, 2 h
Target sequence (P11473 whole entry, looked up): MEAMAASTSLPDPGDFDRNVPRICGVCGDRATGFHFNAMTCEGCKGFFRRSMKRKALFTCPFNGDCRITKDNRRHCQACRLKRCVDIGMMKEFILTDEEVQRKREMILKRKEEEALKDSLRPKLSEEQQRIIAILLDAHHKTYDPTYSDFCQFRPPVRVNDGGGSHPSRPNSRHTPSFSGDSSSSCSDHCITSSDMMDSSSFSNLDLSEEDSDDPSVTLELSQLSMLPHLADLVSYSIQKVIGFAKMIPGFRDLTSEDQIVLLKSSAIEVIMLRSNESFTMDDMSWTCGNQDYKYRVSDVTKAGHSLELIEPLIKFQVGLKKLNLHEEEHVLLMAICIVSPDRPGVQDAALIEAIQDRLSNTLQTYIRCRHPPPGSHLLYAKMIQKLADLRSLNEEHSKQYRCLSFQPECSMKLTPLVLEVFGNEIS
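VDR–SRC2-3 interaction, FP format. Cmpds 23 nl via pintool, brief spin, 2 h ambient incubation.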
GLS inhibitor: glutaminase GLS (human) inhibition; O94925; GLS enzymatic activity, qHTS titration; hit rate 0.21% among 410,000; Potency, µM (highest dose often 45.5 µM), inactives show top-dose activity change, negative = inhibition, hits mostly inhibitors; AID 624170
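hKGA in 45 mM KH2PO4 (pH 8.2), 0.02% Tween-20 with compound, then 1mM L-Glutamine (stock as added) plus glutamate oxidase/HRP/Amplex red coupling mix. Fluorescence read initially and after 30 min at RT; signal change reflects glutamate formation.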
TrxR1 substrate: substrates of rat thioredoxin reductase 1 | hit rate 0.01% among 390,000 | Potency, µM (titrated, usually from 114 µM), for inactives: at the highest dose activity change, negative = substrate turnover | purified TrxR1 substrate turnover, NADPH consumption readout; note: nearly all actives have a fitted effect of over 50% in size
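Rat TrxR1, dispensed at 90 nM, was prereduced with 400 uM NADPH (final) for 5 min at ~22 deg C, then incubated with compound 15 min before 400 uM selenite. A first-read NADPH fluorescence drop versus no-compound background flagged substrates.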
TrxR1 inh: rat TrxR1 inhibition; recombinant rTrxR1, NADPH fluorescence consumption, selenite substrate; Potency, µM (doses to about 114 µM), for inactives: top-dose activity change, negative = inhibition, actives largely listed as inhibitors; hit rate 1% among 390,000; AID 588453; note: nearly all actives have a fitted effect of over 65% in size
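Rat TrxR1 (90 nM in the dispensed reagent) was pre-reduced with 400 uM NADPH for 5 min at room temperature, then incubated with compound for 15 min. After 400 uM selenite was added, NADPH fluorescence (Ex 340/Em 450 nm) was followed for 8 min.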
* marks the source's active call; other numbers are inactive results; ? = inconclusive; . = no result given; [ ] = dose if it differs, or a comment. Calls come from the whole dose curve; as a rule, active = well fitted curve in the direction sought with a large enough effect; inconclusive = small, poorly fitted or top-dose-only effect, or another doubt; inactive = no such curve, though single readings can be large; an effect the other way counts as inactive or inconclusive. Unless noted, % is set by controls: 0 for no effect and ±100 for the full control effect; potency is the fitted concentration of half-maximal effect.

SMILES | GCN5L2 inh | Sfp inh | VDR inhibitor | GLS inhibitor | TrxR1 substrate | TrxR1 inh
CCCCOC(=O)c1ccc(NC(=S)NC(=O)c2c(Cl)cnn2C)cc1 | -1% | 79µM* | 3% | 9% | -1% | -10%
CCC(C)c1ccc(NC(=S)Nc2ccc(OC)c(OC)c2)cc1 (stereo not drawn) | 2% | -2% | -3% | 6% | -7% | -21%
O=C1OC2(c3ccccc31)c1cc(I)c(O)c(I)c1Oc1c2cc(I)c(O)c1I | 8.9µM* | 14µM* | 4.5µM* | ? | . | .
CC(C)CCn1c(=O)c2ccccc2n2c(CCl)nnc12 | -4% | 1% | 8% | 9% | 13%[57.1 µM] | 22µM*
COc1ccc(S(=O)(=O)N2CCCN(CC(=O)Nc3ccc4c(c3)OCO4)CC2)cc1 | -3% | 0% | -9% | 3% | -8% | 79µM*
Cc1ccc(CS(=O)(=O)c2ncc(Cl)c(C(=O)Nc3nc4ccc(C)cc4s3)n2)cc1 | -10% | . | ? | -2% | 1% | ?
COc1ccc(C(=O)c2cn(Cc3ccccc3F)c3cc4c(cc3c2=O)OCO4)cc1 | -4% | . | -8% | 2% | -12% | -14%
CN(CC(=O)Nc1c(Cl)cccc1Cl)C(=O)c1ccccc1SCC(=O)N1CCCC1 | 1% | 22% | -4% | 16µM* | -1% | -12%
CCn1c(CSc2n[nH]c(N)n2)nc2cc(C(=O)O)ccc21 | -11% | 79µM* | ? | 47% | -17%[57.1 µM] | 22%[57.1 µM]
Cc1cc(=O)oc(C)c1C(=O)N[C@@H](Cc1ccccc1)C(=O)O | 4% | 13% | 3% | 3% | -6% | -1%
O=c1c2c(-c3ccccc3)csc2nc2n1CCC2 | 0% | 32µM* | -7% | -19% | -12%[11.4 µM] | 13%[11.4 µM]
Cc1cc2ccccc2n1CCNC(=O)c1ccccc1 | -1% | 50µM* | 20% | -6% | -5%[57.1 µM] | -31%[57.1 µM]
NCCCNC(=O)c1ccc(/C=N/O)nc1 | 0% | 71µM* | -3% | ? | 4%[57.1 µM] | 10%[57.1 µM]
CC(C)CCn1c(=O)c2sccc2n2c(CCCC(=O)NC(C)C)nnc12 | -2% | . | 7% | -15% | 10% | 25%
O=C(/C=C/c1ccco1)NCC(=O)N/N=C/c1ccc([N+](=O)[O-])cc1 | -22% | ? | ? | ? | -10% | 45µM*
c1cncc(CNc2nc(-c3ccoc3)nc3ccccc23)c1 | -17% | 40µM* | ? | . | . | .
O=C(O)CC(NC(=O)c1ccco1)c1ccco1 (stereo not drawn) | 1% | 7% | 11% | -5% | 4% | 3%
Cc1ccc(C(C)C)c(OCc2nn(CC(=O)c3ccc(Cl)cc3)c3[n+]2CCCCC3)c1 | 19% | 32µM* | 12% | ? | 6%[57.1 µM] | 6%[57.1 µM]
Cc1cc(Br)ccc1OCCOCCN1CCCC1 | -8% | -4% | ? | 5% | -3% | 19%
CC(C)n1c(=S)[nH]c2cc(Cl)ccc21 | -6% | 79µM* | 12% | 4% | ? | ?
CCC(C)(C)NC(=O)C1CCC(CNS(=O)(=O)c2ccc3c(c2)CC(C)N3C(C)=O)CC1 (stereo not drawn) | -3% | . | -6% | 0% | 8% | 25%
CCOC(=O)c1c(C)[nH]c(C2=NNC(=Nc3ccc(OCC)cc3)SC2)c1C | -7% | 79µM* | ? | 1% | -8% | ?
Cc1ccc(Nc2nc3ccccc3s2)cc1 | -3% | 15% | -6% | 26% | -10% | -9%
Nn1cnnc1N/N=C\c1ccc(-c2ccccc2[N+](=O)[O-])o1 | -9% | 45µM* | ? | 50% | ? | -10%
Cc1ccc(OCC(O)Cn2c3ccccc3c3ccccc32)cc1 (stereo not drawn) | 1% | 6% | 14% | 1% | -6% | -1%
COS(C)(=O)=O | -9% | 21% | 2% | . | . | .
Cc1ccc(NC(=S)N/C(=N/S(=O)(=O)c2ccccc2)c2ccccc2)cc1 | 1% | ? | -5% | 29% | -9% | 6.3µM*

Source: PubChem (National Center for Advancing Translational Sciences (NCATS))
